Test results published in the supplement of paper PMC6089552.
The campaign covered roughly 3,200 compounds. About 300 (9.4%) showed activity. Only a selection was taken, and actives are over-represented in it overall.

Test system: A673/TR/shEF
Assay: cell viability (LOESS-normalised, relative to median of negative controls) (log2 ratio); higher = more viable cells (less compound effect), active = hit call of the paper (over 3 MAD below the median)
Details: treatment time: 72 h
How it was run: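 For three days, A673/TR/shEF Ewing sarcoma cells in 384-well plates (1,500 per well) were treated with library compounds at two or more concentrations or with DMSO controls, after doxycycline had been added or withheld 24 h beforehand to induce EWS-FLI1 shRNA knockdown. Viability was read by CellTiter-Glo luminescence on an Envision reader. The data were LOESS-corrected per plate, divided by the median of negative controls and log2-transformed.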

[1] = 0.25 µM, library screen: screen1, EWS-FLI1 expression: high (no doxycycline)
[2] = 0.25 µM, library screen: screen1, EWS-FLI1 expression: low (doxycycline-induced shRNA knockdown)
[3] = 2.5 µM, library screen: screen1, EWS-FLI1 expression: high (no doxycycline)
[4] = 2.5 µM, library screen: screen1, EWS-FLI1 expression: low (doxycycline-induced shRNA knockdown)
[5] = 0.025 µM, library screen: screen1, EWS-FLI1 expression: high (no doxycycline)
[6] = 0.025 µM, library screen: screen1, EWS-FLI1 expression: low (doxycycline-induced shRNA knockdown)
[7] = 25 µM, library screen: screen1, EWS-FLI1 expression: high (no doxycycline)
[8] = 25 µM, library screen: screen1, EWS-FLI1 expression: low (doxycycline-induced shRNA knockdown)
[9] = 0.103 µM, library screen: screen3, EWS-FLI1 expression: high (no doxycycline)
[10] = 0.103 µM, library screen: screen3, EWS-FLI1 expression: low (doxycycline-induced shRNA knockdown)
[11] = 0.308 µM, library screen: screen3, EWS-FLI1 expression: high (no doxycycline)
[12] = 0.308 µM, library screen: screen3, EWS-FLI1 expression: low (doxycycline-induced shRNA knockdown)
[13] = 0.926 µM, library screen: screen3, EWS-FLI1 expression: high (no doxycycline)
[14] = 0.926 µM, library screen: screen3, EWS-FLI1 expression: low (doxycycline-induced shRNA knockdown)
[15] = 2.8 µM, library screen: screen3, EWS-FLI1 expression: high (no doxycycline)
[16] = 2.8 µM, library screen: screen3, EWS-FLI1 expression: low (doxycycline-induced shRNA knockdown)
[17] = 8.3 µM, library screen: screen3, EWS-FLI1 expression: high (no doxycycline)
[18] = 8.3 µM, library screen: screen3, EWS-FLI1 expression: low (doxycycline-induced shRNA knockdown)
[19] = 25 µM, library screen: screen3, EWS-FLI1 expression: high (no doxycycline)
[20] = 25 µM, library screen: screen3, EWS-FLI1 expression: low (doxycycline-induced shRNA knockdown)

O=c1oc2cc3occc3cc2c2oc3cc4c(cc3c12)OCO4
cell viability (log2) [1]: 0.103 (inactive) | cell viability (log2) [2]: -0.01 (inactive) | cell viability (log2) [3]: 0.0469 (inactive) | cell viability (log2) [4]: 0.0004 (inactive)

OC[C@@H](O)C(O)[C@H](O)CO
cell viability (log2) [1]: 0.179 (inactive) | cell viability (log2) [2]: 0.0545 (inactive) | cell viability (log2) [3]: 0.145 (inactive) | cell viability (log2) [4]: 0.0215 (inactive)

O=C(O)c1cc(NCc2cc(O)ccc2O)ccc1O
cell viability (log2) [5]: 0.268 (inactive) | cell viability (log2) [6]: -0.135 (inactive) | cell viability (log2) [1]: 0.324 | cell viability (log2) [2]: 0.0214 (inactive) | cell viability (log2) [3]: -0.24 (active) | cell viability (log2) [4]: -0.0017 (inactive) | cell viability (log2) [7]: -0.388 (active) | cell viability (log2) [8]: 0.0315 (inactive)

O=C(O)c1cc(N(Cc2ccccc2O)Cc2cc(O)ccc2O)ccc1O
cell viability (log2) [5]: 0.17 (inactive) | cell viability (log2) [6]: 0.0496 (inactive) | cell viability (log2) [1]: 0.173 (inactive) | cell viability (log2) [2]: 0.132 (inactive) | cell viability (log2) [3]: 0.0556 (inactive) | cell viability (log2) [4]: 0.0297 (inactive) | cell viability (log2) [7]: 0.0931 (inactive) | cell viability (log2) [8]: 0.144 (inactive)

O=C(O)c1cc(O)ccc1O
cell viability (log2) [1]: 0.00691 (inactive) | cell viability (log2) [2]: 0.0897 (inactive) | cell viability (log2) [3]: 0.0219 (inactive) | cell viability (log2) [4]: 0.0883 (inactive)

Nc1ccccc1NC(=O)c1ccc(CNc2nccc(-c3cccnc3)n2)cc1
cell viability (log2) [9]: 0.0488 (inactive) | cell viability (log2) [10]: 0.158 (inactive) | cell viability (log2) [11]: 0.0583 (inactive) | cell viability (log2) [12]: 0.0629 (inactive) | cell viability (log2) [13]: -0.0966 (inactive) | cell viability (log2) [14]: 0.141 (inactive) | cell viability (log2) [15]: -0.554 (active) | cell viability (log2) [16]: 0.00492 (inactive) | cell viability (log2) [17]: -1.39 (active) | cell viability (log2) [18]: -0.431 (active) | cell viability (log2) [19]: -3.23 (active) | cell viability (log2) [20]: -1.08 (active)

Cc1ccncc1Nc1ncccc1C(=O)Nc1ccc(C2(C#N)CCCC2)cc1
cell viability (log2) [9]: 0.0267 (inactive) | cell viability (log2) [10]: 0.0194 (inactive) | cell viability (log2) [11]: 0.0111 (inactive) | cell viability (log2) [12]: -0.0325 (inactive) | cell viability (log2) [13]: -0.00588 (inactive) | cell viability (log2) [14]: -0.00768 (inactive) | cell viability (log2) [15]: -0.00204 (inactive) | cell viability (log2) [16]: -0.0249 (inactive) | cell viability (log2) [17]: 0.00934 (inactive) | cell viability (log2) [18]: -0.0211 (inactive) | cell viability (log2) [19]: -0.0197 (inactive) | cell viability (log2) [20]: 0.0222 (inactive)

Cc1ccc(NC(=O)c2ccc(CN3CCN(C)CC3)cc2)cc1Nc1nc(-c2cccnc2)cs1
cell viability (log2) [9]: 0.122 (inactive) | cell viability (log2) [10]: 0.0762 (inactive) | cell viability (log2) [11]: 0.0521 (inactive) | cell viability (log2) [12]: 0.0956 (inactive) | cell viability (log2) [13]: 0.0749 (inactive) | cell viability (log2) [14]: 0.0933 (inactive) | cell viability (log2) [15]: 0.0638 (inactive) | cell viability (log2) [16]: 0.131 (inactive) | cell viability (log2) [17]: 0.061 (inactive) | cell viability (log2) [18]: 0.0802 (inactive) | cell viability (log2) [19]: -0.709 (active) | cell viability (log2) [20]: 0.154 (inactive)

O=C(NCO)c1cccnc1
cell viability (log2) [1]: 0.28 | cell viability (log2) [2]: 0.147 (inactive) | cell viability (log2) [3]: 0.255 (inactive) | cell viability (log2) [4]: 0.103 (inactive)

Cc1cn(-c2cc(NC(=O)c3ccc(C)c(Nc4nccc(-c5cccnc5)n4)c3)cc(C(F)(F)F)c2)cn1
cell viability (log2) [9]: 0.0821 (inactive) | cell viability (log2) [10]: 0.114 (inactive) | cell viability (log2) [11]: 0.0305 (inactive) | cell viability (log2) [12]: 0.0807 (inactive) | cell viability (log2) [13]: 0.00582 (inactive) | cell viability (log2) [14]: 0.101 (inactive) | cell viability (log2) [15]: -0.0305 (inactive) | cell viability (log2) [16]: 0.116 (inactive) | cell viability (log2) [17]: 0.0184 (inactive) | cell viability (log2) [18]: 0.0705 (inactive) | cell viability (log2) [19]: -0.057 (inactive) | cell viability (log2) [20]: 0.0892 (inactive)

Cc1ccc(NC(=O)c2ccc(CN3CCN(C)CC3)cc2)cc1Nc1nccc(-c2cccnc2)n1
cell viability (log2) [9]: 0.102 (inactive) | cell viability (log2) [10]: 0.119 (inactive) | cell viability (log2) [11]: 0.178 (inactive) | cell viability (log2) [12]: 0.125 (inactive) | cell viability (log2) [13]: 0.121 (inactive) | cell viability (log2) [14]: 0.129 (inactive) | cell viability (log2) [15]: 0.135 (inactive) | cell viability (log2) [16]: 0.128 (inactive) | cell viability (log2) [17]: 0.122 (inactive) | cell viability (log2) [18]: 0.126 (inactive) | cell viability (log2) [19]: -0.195 (active) | cell viability (log2) [20]: 0.146 (inactive)

CCOc1cccc(C(=O)c2ccc(O)c(O)c2O)c1
cell viability (log2) [1]: 0.0703 (inactive) | cell viability (log2) [2]: 0.005 (inactive) | cell viability (log2) [3]: 0.0783 (inactive) | cell viability (log2) [4]: 0.0694 (inactive)

CC(=O)c1c(O)c(C)c(O)c2c1oc1c(C(C)=O)c(O)c(C)c(O)c12
cell viability (log2) [1]: 0.0278 (inactive) | cell viability (log2) [2]: -0.0408 (inactive) | cell viability (log2) [3]: 0.0533 (inactive) | cell viability (log2) [4]: 0.172 (inactive)

CC(=O)O[C@@H]1C[C@H]2C(C)(C)C(=O)[C@@H]3O[C@@H]3[C@]2(C)[C@H]2CC[C@@]3(C)[C@H](c4ccoc4)OC(=O)[C@H]4O[C@]43[C@@]21C
cell viability (log2) [1]: 0.0357 (inactive) | cell viability (log2) [2]: 0.0669 (inactive) | cell viability (log2) [3]: 0.155 (inactive) | cell viability (log2) [4]: 0.138 (inactive)

CC(C)CCCC(C)C1CCC2C3CC=C4CC(=O)CCC4(C)C3CCC12C (stereo unspecified)
cell viability (log2) [1]: 0.0196 (inactive) | cell viability (log2) [2]: 0.0967 (inactive) | cell viability (log2) [3]: 0.0967 (inactive) | cell viability (log2) [4]: 0.133 (inactive)

CC(=O)O[C@@H]1CC[C@@]2(C)C(C[C@@H](OC(C)=O)[C@@]3(C)C4=CC(=O)O[C@@H](c5ccoc5)[C@]4(C)CCC23)C1(C)C (stereo partly specified)
cell viability (log2) [1]: -0.00795 (inactive) | cell viability (log2) [2]: 0.0487 (inactive) | cell viability (log2) [3]: 0.121 (inactive) | cell viability (log2) [4]: 0.0464 (inactive)

CCN(CCCc1ccccc1)CCCc1ccccc1
cell viability (log2) [1]: 0.0709 (inactive) | cell viability (log2) [2]: 0.129 (inactive) | cell viability (log2) [3]: 0.11 (inactive) | cell viability (log2) [4]: 0.151 (inactive)
